Reference: PubChem BioAssay AID488890 (Southern Research Specialized Biocontainment Screening …, 2010)
Among all 320,000 compounds or so, about 1,300 (0.41%) were called active. About 3% were inconclusive and are not listed. The rule behind the calls is not given here. A selection follows. Entries with a potency or affinity are not part of this list.

Assay: growth inhibition of non-replicating M. tuberculosis (AID 488890);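 note: plate controls were DMSO cells for no effect and high antibiotic wells for full effect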
Conditions: Mycobacterium tuberculosis non-replicating, at 25 µM, stronger effect = higher value
Compound O=C(COC(=O)c1cncc(Br)c1)NCC1CCCO1 (configuration not stated) has an inhibition of 4.18%. N#Cc1ccc(S(=O)(=O)N2CCC(C(=O)Nc3cccc(C(=O)NC4CC4)c3)CC2)cc1 gave an inhibition of 4.79%. Work on COC(=O)C1=C(C)N(C(C)C)C(=O)C1(NC(=O)C1CCCCC1)C(F)(F)F (configuration not stated) yielded an inhibition of 7.64%. In the case of CCOc1ccc(C(NC(=O)CC)c2c(O)ccc3ccccc23)cc1 (configuration not stated), the inhibition is reported as 22.7%. COc1ccc(N2CCOCC2)c(NC(=O)c2cccs2)c1 showed an inhibition of -2.48%. In the case of CN1C[C@H](C(=O)NC2(C)OC3(O)[C@@H]4CCCN4C(=O)[C@H](Cc4ccccc4)N3C2=O)CC2c3cccc4[nH]cc(c34)C[C@H]21 (some centres not stated), the inhibition is reported as 12.4%. Work on CC1CCC(NC(=O)C2CC(O)CN2S(=O)(=O)c2ccc([N+](=O)[O-])cc2)CC1 (configuration not stated) yielded an inhibition of 11.1%. Compound O=C(Nc1ccccc1N1CCOCC1)c1ccc2ccccc2n1 has an inhibition of 32.1%. For CSCCC(NC(=O)c1ccco1)C(=O)N1CCC(C(N)=O)CC1 (configuration not stated), the inhibition was -11.5%. COc1ccc(NC(=O)CN(C)C(=O)c2ccc3ccccc3n2)cc1 showed an inhibition of -6.38%. Compound O=C(Nc1cc(Cl)ncn1)c1ccccc1 has an inhibition of 5.29%. Work on CCN(CC(=O)Nc1cccc(OC)c1)CC(=O)Nc1ccc(C)cc1Cl yielded an inhibition of 13.4%. O=C(Nc1ccc(Cl)cc1)C1CCCCN1S(=O)(=O)c1ccccc1 (configuration not stated) showed an inhibition of 10.3%. Work on Cc1cc(C)c(C)c(OCC(=O)O/N=C(\N)c2ccccn2)c1 yielded an inhibition of 13%. CCOC(=O)c1cccc(-n2cccc2/C=C2\NC(=O)N(CC(=O)O)C2=O)c1 showed an inhibition of -4.64%. Work on CC(NC(=O)C1CCC(CNS(=O)(=O)c2ccccc2)CC1)c1ccc2c(c1)OCCO2 (configuration not stated) yielded an inhibition of 0.52%. Compound CC(=O)Nc1ccccc1Sc1ccccc1 has an inhibition of -2.8%. Work on N#CCC(CNc1ncc(C(F)(F)F)cc1Cl)OC(=O)c1ccc(Cl)cc1 (configuration not stated) yielded an inhibition of 27%. For CN(Cc1ccccc1)C(=O)c1ccco1, the inhibition was 14.6%. CC(C)(C)N(Cc1ccccc1)C(=O)COC(=O)c1ccc([N+](=O)[O-])o1 showed an inhibition of 4%. For Cc1cc(NC(=O)CSc2nncn2N)no1, the inhibition was -18%. COCc1cc(=O)[nH]c(Nc2nc3ccc(C)cc3o2)n1 gave an inhibition of -3.8%. For COC(=O)Cc1cc(=O)[nH]c(Nc2nc3ccccc3o2)n1, the inhibition was 69%. COc1cc(C(=O)NCCCNc2nc3c(C)cc(C)cc3cc2C#N)cc(OC)c1OC gave an inhibition of 40.9%. Work on Cc1[nH]n(-c2ccccc2)c(=O)c1N=Nc1ccc(Cl)cc1 yielded an inhibition of 22%. Compound Cc1[nH]n(-c2ccccc2)c(=O)c1N=Nc1cccc(Cl)c1 has an inhibition of 1.75%. In the case of COc1ccc(OC)c(C(=O)COC(=O)c2ccccc2O)c1, the inhibition is reported as 51.8%. Compound COc1ccccc1C(=O)COC(=O)c1ccccc1O has an inhibition of 26.5%. COc1ccc(/C=N/NC(=O)c2c(Br)cnn2C)c2ccccc12 showed an inhibition of 8.73%. Cc1cccc(CCNC(=O)Cn2ncc3c([nH]c4ccccc43)c2=O)c1 gave an inhibition of 3.21%. In the case of COc1ccc(C(=O)NNC(=O)C23CC4CC(CC(C4)C2)C3)c(OC)c1, the inhibition is reported as 1.7%. With COc1ccc(NC(=O)CNC(=O)C23CC4CC(CC(C4)C2)C3)c(OC)c1 the inhibition was 7.13%. In the case of Cc1cc(C)c2sc(N(CCCN(C)C)C(=O)CN3C(=O)c4ccccc4C3=O)nc2c1, the inhibition is reported as 16.6%. For COc1cccc(NC(=O)C2C3C=CC(O3)C2C(=O)NCc2cccnc2)c1 (configuration not stated), the inhibition was 7.86%. Compound Cc1nc2ccc(NC(=O)c3ccc([N+](=O)[O-])cc3)cc2s1 has an inhibition of 41.2%. Compound Cc1nc2ccc(NC(=O)c3ccc(Cl)c([N+](=O)[O-])c3)cc2s1 has an inhibition of -1.87%. Work on COc1cc(-c2c(C#N)c(N)nc3c2c(C)nn3-c2ccc(C)c(C)c2)cc(OC)c1OC yielded an inhibition of 20.3%. For Cc1ccccc1Nc1c([N+](=O)[O-])cncc1[N+](=O)[O-], the inhibition was 76%. In the case of COc1ccccc1Nc1c([N+](=O)[O-])cncc1[N+](=O)[O-], the inhibition is reported as 55.7%. With CCN(CC(=O)NCc1ccc(F)cc1)C(=O)c1ccc2c(c1)OCO2 the inhibition was -2%. In the case of COc1ccc(C(=O)N2CCN(C)C(=O)[C@@H]2C)cc1OC1CCN(C(C)C)CC1, the inhibition is reported as -16.1%. CCn1c(O)c(C=NC2CCCC2)sc1=S showed an inhibition of -4.02%. Oc1ccc(C=NC2CCCCC2)c(O)c1 gave an inhibition of -6.4%. Compound COCCOC(=O)c1c(C)oc2ccc(OC(=O)c3c(OC)cccc3OC)cc12 has an inhibition of 0.6%. CCOC(=O)Oc1ccc2oc(C)c(C(=O)OCCOC)c2c1 gave an inhibition of 61.6%. For CC(Oc1cc(Cl)ccc1Cl)C(=O)N/N=C\c1ccnn1C (configuration not stated), the inhibition was 10.1%. Compound CC1CCC(C(C)C)C(OC(=O)C[n+]2cc(-c3ccc(Cl)cc3)n3c2CCC3)C1 (configuration not stated) has an inhibition of 49.4%. With O=C(C[n+]1cc(-c2ccc(Cl)cc2)n2c1CCCCC2)c1ccccc1 the inhibition was -12.8%. Compound O=C(O)CSc1nnc(-c2ccccc2)o1 has an inhibition of -5.91%. In the case of Cc1cc(C)nc(SC2=CS(=O)(=O)c3ccccc32)n1, the inhibition is reported as -0.38%. With Cn1c(SC2=CS(=O)(=O)c3ccccc32)nc2ccccc21 the inhibition was 58%. Work on CSc1nnc(-c2ccccc2)o1 yielded an inhibition of 17.4%. In the case of CC(C)c1ccc(N(C(=O)c2snc(C(N)=O)c2N)C(C(=O)NC2CCCC2)c2ccncc2)cc1 (configuration not stated), the inhibition is reported as 15.7%. COc1ccccc1-c1cc(C(F)(F)F)nc(NCc2cccs2)n1 showed an inhibition of 13.2%. Cc1ccc(C(=O)N/C(=C\c2cn(C)c3ccccc23)C(=O)OCCN(C)C)cc1 showed an inhibition of 1.18%. CCOC(=O)C1CCN(C(=O)C(C)Oc2ccc(C(=O)c3ccccc3)cc2)CC1 (configuration not stated) showed an inhibition of 28.6%. With COc1cc(-c2ccc3oc(-c4ccsc4)cc(=O)c3c2)cc(OC)c1OC the inhibition was 72.1%. Cc1ncc([N+](=O)[O-])n1CC(=O)Nc1ccc(F)cc1F gave an inhibition of -8.21%. Compound CN(Cc1ccccc1)C(=O)Nc1ccc(Cl)cc1 has an inhibition of 48.8%. O=C1N=c2ccccc2=C1c1sc(=S)n(Cc2ccccc2Cl)c1O gave an inhibition of -18.1%. For CCOC(=O)c1ccc(-n2nc(C)cc2C)cc1, the inhibition was 13.4%. For Cc1cc(C)n(-c2ccc(C(=O)OC(C)C)cc2)n1, the inhibition was 5.09%. CCOc1cc2c(cc1OCC)-n1cccc1C(c1ccccc1F)NC2 (configuration not stated) gave an inhibition of 19.4%. Work on CS(=O)(=O)Cc1ccc(C(=O)N2CCCC2c2cccs2)cc1 (configuration not stated) yielded an inhibition of 0.57%. For O=C(NC1CCCc2c1cnn2-c1cc(F)cc(F)c1)c1ccccn1 (configuration not stated), the inhibition was 25.6%. Compound O=C(NC1CCCc2c1cnn2-c1cc(F)cc(F)c1)c1ccncc1 (configuration not stated) has an inhibition of 4.39%. In the case of CC(C)(C)OC(=O)NCCc1n[nH]c(=S)o1, the inhibition is reported as -4.45%. CSc1nc(O)c(N=Nc2ccc(F)cc2F)c(=O)[nH]1 gave an inhibition of 13.2%. In the case of O=C(CSc1nnc(CNC(=O)c2ccco2)o1)c1ccccc1, the inhibition is reported as 17.8%. With O=C(CSc1nnc(CNC(=O)c2ccco2)o1)Nc1ccccc1 the inhibition was -9.27%. Compound CCSc1nnc([C@@H](N)Cc2ccccc2)o1 has an inhibition of 4.66%. CCSc1nnc(C(N)Cc2ccccc2)o1 (configuration not stated) showed an inhibition of 42.5%.
